Screens from PubChem.
Only some compounds are listed: those with a hit (about 4.1% of all), similar ones and a draw of the others.
hcDAF-12 act: H. contortus DAF-12 activation, primary screen. HEK293 hcDAF-12 lit1-tk-luc reporter, luminescence; 0% DMSO, 100% Δ7-dafachronic acid. AID 652067. 1.4% of 370,000 active. activation, % at 6.8 µM;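 active = activation above the mean of all tested compounds plus 3 SD, cut at about 5.5% in these data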;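 note: 100% = response to 3 µM Δ7-dafachronic acid high control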
DAX1 inh-1: blocks DAX1 repression of SF-1 activated StAR promoter | HEK293T StAR-luciferase reporter, SF-1/DAX-1 repression relief | 1.1% of 370,000 active | inhibition, % at 6.8 µM | AID 652010;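 active = inhibition above the mean over all tested compounds plus 3 SD, cut at about 3.6% in these data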;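 note: 0% = DAX-1 cells with DMSO and 100% = cells lacking DAX-1 with DMSO; higher inhibition means more luminescence from relief of DAX-1 repression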
DAX1 inh-2: inhibitors of human orphan nuclear receptor DAX1 (NR0B1); P51843; HEK293 Gal4-DAX1 luciferase reporter, luminescence; inhibition, % at 6.75 µM; 0.99% of 340,000 active;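 active = inhibition above the mean over all tested compounds plus 3 SD, cut at about 4.2% in these data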;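 note: 0% = DAX1-transfected cells with DMSO and 100% = empty-vector control cells with DMSO; inhibition shows as a rise in luminescence from relieved DAX1 repression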
Target sequence (P51843 207-470 limits assumed): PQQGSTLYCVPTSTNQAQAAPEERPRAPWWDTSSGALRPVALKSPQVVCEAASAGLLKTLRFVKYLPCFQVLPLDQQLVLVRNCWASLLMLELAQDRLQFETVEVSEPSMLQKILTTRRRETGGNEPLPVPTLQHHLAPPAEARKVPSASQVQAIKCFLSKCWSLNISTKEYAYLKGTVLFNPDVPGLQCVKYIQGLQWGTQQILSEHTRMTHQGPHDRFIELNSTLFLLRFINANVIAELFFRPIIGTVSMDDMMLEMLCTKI
hgDAF12 agonist: hgDAF-12 agonism, primary luciferase screen; 1.8% of 370,000 active; activation, % at 6.8 µM; AID 687014; HEK293 GAL4-hgDAF12 UAS-luciferase reporter, agonist luminescence; normalized to butyrate control;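 active = activation above a cutoff set at the mean of all screened compounds plus 3 SD, cut at about 10% in these data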;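 note: 0% = DMSO wells and 100% = sodium butyrate wells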
ssDAF12 agonist: S. stercoralis DAF-12 activation, primary screen | 1% of 370,000 active | HEK293 ssDAF-12/GRIP1 lit1-tk-luc reporter, luminescence; % of 3 µM dafachronic acid response | AID 652126 | activation, % at 6.8 µM;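 active = activation above the mean over all tested compounds plus 3 SD, cut at about 0.9% in these data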;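 note: 0% = DMSO-only wells and 100% = 3 µM delta7-dafachronic acid wells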
LXRb hcDAF ctr: counter-screen for hcDAF-12 agonists: agonists of human LXR-beta; shares compounds with hcDAF-12 act; 3,400 tested, under 10 active; HEK293 Gal4-LXR tk-luc reporter, luminescence, 24 h; normalized: DMSO 0%, positive control 100%; AID 743027; activation, % at 6.8 µM;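 active = mean percent activation of the reporter above a cutoff set as the average over tested compounds plus their standard deviation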
hcDAF12 ag: confirmation of H. contortus DAF-12 agonists | shares compounds with hcDAF-12 act | HEK293 hcDAF-12 lit1-tk-luc reporter, luminescence; % of Δ7-dafachronic acid response | activation, % at 6.8 µM | 61% of 3,400 active;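 active = mean activation across triplicate tests above the threshold derived from the earlier primary screen, cut at about 5.5% in these data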;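 note: 0% = DMSO only wells and 100% = 3 µM Δ7-dafachronic acid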
Active calls of the source: *.

For O=C(/C=C1\C(=O)Nc2ccccc21)/C=C1\C(=O)Nc2ccccc21 the results were hcDAF-12 act 11.3*, DAX1 inh-1 -0.3, DAX1 inh-2 -0.8, hgDAF12 agonist 2.3, ssDAF12 agonist 0.5, LXRb hcDAF ctr -0.2 and hcDAF12 ag 2.5.
Screening CCc1ccc(OCC(=O)NC(C)(C)C)cc1 returned hcDAF-12 act 10.9*, DAX1 inh-1 -0.3, DAX1 inh-2 -0.3, hgDAF12 agonist -3.4, ssDAF12 agonist -0.7, LXRb hcDAF ctr -0.1 and hcDAF12 ag -0.7.
Cc1ccccc1Nc1n[nH]c(C)c1[N+](=O)[O-] was read as hcDAF-12 act 9.0*, DAX1 inh-1 0.5, DAX1 inh-2 -0.8, hgDAF12 agonist 2.4, ssDAF12 agonist 0.1, LXRb hcDAF ctr 0.1 and hcDAF12 ag 4.5.
COc1ccc(Nc2nc(-c3sc(N)nc3C)cs2)cc1 was read as hcDAF-12 act 2.5, DAX1 inh-1 0.1, DAX1 inh-2 0.5, hgDAF12 agonist 8.0 and ssDAF12 agonist -0.1.
COc1ccc(S(=O)(=O)N(C)c2ccc(C(=O)N3CCC(C(N)=O)CC3)cc2)cc1OC was read as hcDAF-12 act -0.6, DAX1 inh-1 0.2, DAX1 inh-2 0.9, hgDAF12 agonist 0.2 and ssDAF12 agonist -1.2.
Screening O=C(NCCN1CCC(Cc2ccccc2)CC1)C1CCCN(S(=O)(=O)c2ccc(Br)s2)C1 (centres undefined) returned hcDAF-12 act -4.6, DAX1 inh-1 -2.7, hgDAF12 agonist -3.3 and ssDAF12 agonist -1.5.
For O=C(NC(=S)N1CCCc2ccccc21)c1ccc(Cl)cc1 the results were hcDAF-12 act 7.9*, DAX1 inh-1 0.9, DAX1 inh-2 2.1, hgDAF12 agonist 3.8, ssDAF12 agonist 0.3, LXRb hcDAF ctr 0.2 and hcDAF12 ag 9.2*.
Screening Clc1ccccc1-c1ccc(/C=N/Nc2nncc(-c3ccccc3)n2)o1 returned hcDAF-12 act 10.3*, DAX1 inh-1 0.3, DAX1 inh-2 -1.9, hgDAF12 agonist -0.1, ssDAF12 agonist -0.4, LXRb hcDAF ctr -0.2 and hcDAF12 ag 3.0.
Clc1ccccc1-c1nc(-c2ccc(Br)o2)no1 was read as hcDAF-12 act 15.1*, DAX1 inh-1 2.1, DAX1 inh-2 5.6*, hgDAF12 agonist 21.5*, ssDAF12 agonist 3.5*, LXRb hcDAF ctr 2.1 and hcDAF12 ag 17.6*.
For COc1ccc(C(=O)Nc2nc3cc(OC)c(OC)cc3c(=O)[nH]2)cc1 the results were hcDAF-12 act -1.3, DAX1 inh-1 0.0, DAX1 inh-2 1.1, hgDAF12 agonist 0.7 and ssDAF12 agonist -1.0.
Screening O=C(NC1=NCCS1)c1cccc(F)c1 returned hcDAF-12 act 1.0, DAX1 inh-1 0.2, hgDAF12 agonist 3.5 and ssDAF12 agonist 0.0.
`Cc1ccc(NCc2nc3ccccc3n2C)c(C)c1` gave hcDAF-12 act 11.6*, DAX1 inh-1 3.7*, DAX1 inh-2 -0.6, hgDAF12 agonist 11.6*, ssDAF12 agonist 0.8, LXRb hcDAF ctr 1.3 and hcDAF12 ag 10.9*.
CCOC(=O)c1ccc(NC(=O)COc2ccccc2CNC2CCCC2)cc1 was read as hcDAF-12 act -0.1, DAX1 inh-1 -0.5, DAX1 inh-2 3.2, hgDAF12 agonist -1.2 and ssDAF12 agonist -1.2.
`Cc1ccc(-c2nc(NCc3ccco3)c3ccccc3n2)cc1` gave hcDAF-12 act 6.6*, DAX1 inh-1 -0.7, DAX1 inh-2 1.3, hgDAF12 agonist 8.3, ssDAF12 agonist 0.9*, LXRb hcDAF ctr 0.2 and hcDAF12 ag 5.7*.
Screening CCOc1ccc(-n2c(SCC(=O)Nc3ccc(S(=O)(=O)Nc4nccs4)cc3)nnc2-c2ccncc2)cc1 returned hcDAF-12 act 1.0, DAX1 inh-1 0.2, hgDAF12 agonist -2.3 and ssDAF12 agonist -1.0.
For Cc1ccnc(NCc2ccc(Cl)cc2)c1 the results were hcDAF-12 act -2.5, DAX1 inh-1 -0.3, DAX1 inh-2 -0.6, hgDAF12 agonist 2.4 and ssDAF12 agonist -1.8.
